Source: PubChem BioAssay
Calls of active or inactive are those of the source.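 The calls were made as follows, unless noted: active = NADPH fluorescence slope more negative than the mean of all samples by about 3 SD, 99.7% confidence; inactive = the rest.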

How the values were obtained:
[1] = inhibitors of TNFa-induced NFkB p65 translocation, primary screen, imaging, HUVEC, MLSMR starter and 10KST1 sets (AID 438;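 active = inhibition above 20% together with a positive visual image hit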;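 also: compound added about 3h40 before a 20 min TNFalpha stimulation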;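 as to inhibition: signal is the nuclear over cytoplasmic p65 intensity ratio per well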); conditions: HUVEC TNFa-induced p65 nuclear translocation; cell count: measured here: nuclei count (cytotoxicity indicator), at 2.08 µM; inhibition: at 2 µM, stronger effect = higher value, 0% TNFa-plus-vehicle, 100% no-TNFa wells
[2] = inhibitors of mutant huntingtin aggregation, primary screen, imaging, exon1htt(103Q)mCFP cells, high-content imaging (AID 483;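 active = visual image review flags a hit and inhibition of aggregation exceeds 20%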;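 also: compound exposure lasted 3 days before fixation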;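 as to nuclei count: percent of the per-plate median nuclei count of sample wells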); conditions: exon1htt(103Q)mCFP cell line, aggregate imaging, at 2 µM; inhibition of aggregation: stronger effect = higher value; nuclei count: measured here: cell count, toxicity
[3] = inhibitors of E-selectin induction by TNFa, primary screen, imaging, HUVEC, immunofluorescence, MLSMR starter and 10KST1 sets (AID 487;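 active = visually confirmed hit in the image check and inhibition above 20%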;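 as to inhibition: signal is fraction of cell area covered by stained E-selectin grains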;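 as to nuclei count: 100% = median nuclei count of all wells on the same plate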); conditions: HUVEC TNFalpha-induced E-selectin immunofluorescence imaging, at 2 µM; inhibition: stronger effect = higher value; nuclei count: measured here: cell number, toxicity
[4] = molecular target: Voltage-gated potassium channel subunit beta-2 (Rattus norvegicus) (UniProt P62483); test: KvBeta enzyme negative modulators, primary screen, biochemical, NADPH fluorescence (AID 622;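 active = fluorescence slope higher than the sample average by over 3 SD, cut at about -0.22 in these data, passing the limit was not always enough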;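 also: slope of raw intensity against log time taken from 70 to 1610 s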); conditions: recombinant KvBeta, 4-cyanobenzaldehyde reduction, at 10 µM, stronger effect = higher value
[5] = molecular target: Voltage-gated potassium channel subunit beta-2 (Rattus norvegicus) (UniProt P62483); test: KvBeta positive modulators, primary screen, biochemical, NADPH fluorescence (AID 623); conditions: Recombinant KvBeta, NADPH fluorescence decrease slope, 10 min; at 10 µM; stronger effect = lower value;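 also: fluorescence intensity change per second fitted from 20 to 320 s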
[6] = molecular target: Alpha-2C adrenergic receptor (Homo sapiens) (UniProt P18825); test: modulators of alpha2C/GIRK thallium flux, primary screen, cell-based, HEK293 alpha2C/GIRK1/2 (AID 624;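 active = fluorescence slope after compound addition differing from the mean of all screened samples at 99.7% confidence, in either direction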;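 also: slope of fluorescence ratio to pre-addition baseline per second over 15 to 24 s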); conditions: thallium flux BTC fluorescence, at 10 µM, actives lie on both sides
[7] = inhibitors of Sendai virus-induced IRF3 signaling, primary screen, TLR/RLR signaling modifier project, cell-based, Sendai virus stimulus, luciferase, 10K MLSCN set (AID 602276;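 active = inhibition at or above 50% at 10 µM; inactive = inhibition below 50%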;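 also: firefly luciferase from ISG56 promoter only with Renilla not read in this screen; 0% = Sendai virus plus DMSO and 100% = medium plus DMSO without virus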); conditions: HEK293 RL24 IRF3 luciferase reporter, at 10 µM, stronger effect = higher value
[8] = inhibitors of poly I:C-induced TLR3 signaling, primary screen, cell-based, poly I:C stimulus, luciferase, 10K MLSCN set (AID 602277;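 active = inhibition of the reporter signal at or above 50%; inactive = inhibition below 50%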); conditions: HEK293-TLR3 RL24 IRF3 luciferase reporter, at 10 µM, stronger effect = higher value

Chain of Alpha-2C adrenergic receptor (Homo sapiens) (P18825 whole entry, looked up): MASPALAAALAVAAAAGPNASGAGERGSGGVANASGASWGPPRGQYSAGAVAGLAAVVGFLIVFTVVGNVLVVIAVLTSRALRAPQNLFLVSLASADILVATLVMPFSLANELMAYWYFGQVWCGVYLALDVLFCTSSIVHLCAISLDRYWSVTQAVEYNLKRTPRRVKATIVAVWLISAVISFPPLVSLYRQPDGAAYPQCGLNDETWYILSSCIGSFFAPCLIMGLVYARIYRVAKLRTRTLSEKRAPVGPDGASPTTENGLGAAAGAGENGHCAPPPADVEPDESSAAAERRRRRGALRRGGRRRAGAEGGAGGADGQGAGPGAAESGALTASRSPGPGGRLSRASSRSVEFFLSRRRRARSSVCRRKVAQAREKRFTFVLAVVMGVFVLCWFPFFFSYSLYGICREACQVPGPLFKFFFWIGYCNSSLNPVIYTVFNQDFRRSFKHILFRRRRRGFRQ
Chain of Voltage-gated potassium channel subunit beta-2 (Rattus norvegicus) (P62483 whole entry, looked up): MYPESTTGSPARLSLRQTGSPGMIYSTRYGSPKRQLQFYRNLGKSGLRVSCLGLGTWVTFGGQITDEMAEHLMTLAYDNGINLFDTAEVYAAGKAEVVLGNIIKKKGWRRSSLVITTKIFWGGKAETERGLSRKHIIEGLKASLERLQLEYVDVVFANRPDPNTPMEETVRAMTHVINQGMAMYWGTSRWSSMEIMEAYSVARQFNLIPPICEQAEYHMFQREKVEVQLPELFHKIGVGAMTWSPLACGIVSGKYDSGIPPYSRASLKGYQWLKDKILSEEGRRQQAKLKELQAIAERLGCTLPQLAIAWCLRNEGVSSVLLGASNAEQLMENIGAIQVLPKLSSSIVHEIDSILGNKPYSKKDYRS

SMILES	cell count [1]	inhibition [1]	inhibition of aggregation [2]	nuclei count [2] [%]	inhibition [3]	nuclei count [3] [%]	fluorescence slope [4]	NADPH fluorescence slope [5]	slope [6]	inhibition [7]	inhibition [8]
CCOC(=O)N1CCN(S(=O)(=O)c2ccc(F)c(C(=O)Nc3cc(C)cc(C)c3)c2)CC1	578	-19.7% (inactive)	16.1% (inactive)	62.7	-87% (inactive)	111	-0.393 (inactive)	-1.2e-05 (inactive)	0.00302 (inactive)	1.83% (inactive)	14.3% (inactive)
O=C(OCC(=O)c1ccccc1Br)c1ccccn1	308	2.7% (inactive)	-3.7% (inactive)	98.4	-10.2% (inactive)	95.3	-0.536 (inactive)	-4.2e-05 (inactive)	0.00716 (inactive)	3.27% (inactive)	26.5% (inactive)
CC(=O)Nc1ccc(NC(=O)Cn2cc3c(n2)CCC(C)C3)cc1 (stereo not drawn)	549	-6.3% (inactive)	3.5% (inactive)	95.1	-58.6% (inactive)	103	-0.284 (inactive)	-4.3e-05 (inactive)	0.00496 (inactive)	16.6% (inactive)	23% (inactive)
N#CCCN(C(=O)Nc1ccc(Cl)cc1)c1ccccc1	355	-2.1% (inactive)	-8.5% (inactive)	98.6	-15.7% (inactive)	99.7	-0.632 (inactive)	2.2e-05 (inactive)	0.00361 (inactive)	-5.26% (inactive)	-52.7% (inactive)
COc1ccc(Cl)cc1Nc1nc(NCCO)nc(N2CCCC2)n1	390	-4.3% (inactive)	5.8% (inactive)	95.9	-6% (inactive)	112	-0.595 (inactive)	-2.1e-05 (inactive)	0.00689 (inactive)	11.5% (inactive)	16.2% (inactive)
CCC(CO)Nc1ncnc2c1cnn2-c1ccc(Cl)cc1 (stereo not drawn)	550	10% (inactive)	7.5% (inactive)	101	10.3% (inactive)	111	-0.54 (inactive)	-1.3e-05 (inactive)	0.00667 (inactive)	38.4% (inactive)	-14% (inactive)
Cc1ccc(C(=O)CC2(O)C(=O)N(C)c3ccc(Br)cc32)c(C)c1 (stereo not drawn)	614	-5% (inactive)	-6.2% (inactive)	107	-23.2% (inactive)	123	-0.457 (inactive)	-5.1e-05 (inactive)	0.0058 (inactive)	15.6% (inactive)	31.5% (inactive)
Cc1cccc(NC(=O)c2ccccc2O)c1C	497	4.9% (inactive)	-10% (inactive)	98.2	-5.3% (inactive)	122	-0.482 (inactive)	-2.8e-05 (inactive)	0.00603 (inactive)	-45.5% (inactive)	-93.4% (inactive)
Cc1cccc(-c2nnc(SCC#N)n2-c2cccc(Cl)c2)c1	651	10.2% (inactive)	0.4% (inactive)	118	66.1% (inactive)	109	-0.441 (inactive)	-2.1e-05 (inactive)	0.00584 (inactive)	10.9% (inactive)	21.3% (inactive)
CCCN(Cc1cc2ccc(C)cc2[nH]c1=O)C(=O)c1cccnc1	779	2.6% (inactive)	-34.8% (inactive)	104	-5.8% (inactive)	109	-0.46 (inactive)	1.6e-05 (inactive)	0.00624 (inactive)	11.3% (inactive)	27.1% (inactive)
O=C1CCCC(O)=C1C=Nc1ccc2c(c1)oc1ccccc12	403	1.7% (inactive)	-0.4% (inactive)	95.2	24.8% (inactive)	106	-0.09 (active)	1.4e-05 (inactive)	0.00678 (inactive)	-23% (inactive)	-100% (inactive)
O=C(NCN1CCCCC1)c1cnccn1	604	-9.2% (inactive)	-3.4% (inactive)	102	-101% (inactive)	115	-0.425 (inactive)	-8.7e-05 (inactive)	0.00561 (inactive)	13.6% (inactive)	29% (inactive)
Cc1ccc(C)c(N(CC(=O)NCc2ccco2)C(=O)CCC(=O)Nc2ccccn2)c1	423	5.1% (inactive)	-7.8% (inactive)	114	-41% (inactive)	105	-0.608 (inactive)	-1.8e-05 (inactive)	0.00608 (inactive)	15.1% (inactive)	30.2% (inactive)
Cc1ccc(-c2cc(C(=O)NCCN3CCOCC3)no2)cc1	605	1.9% (inactive)	41.6% (inactive)	69.9	-4% (inactive)	101	-0.452 (inactive)	8.4e-05 (inactive)	0.0051 (inactive)	-29.5% (inactive)	-36.6% (inactive)
CCOC(=O)Nc1nnc(-c2ccccc2OC)s1	613	-2.7% (inactive)	-8.8% (inactive)	108	10.1% (inactive)	102	-0.514 (inactive)	1.1e-05 (inactive)	0.00542 (inactive)	-20.9% (inactive)	-24.1% (inactive)
CN(C)C(=O)N1CCN(C(=O)c2ccco2)CC1	827	-15.9% (inactive)	17.6% (inactive)	99.6	-69.2% (inactive)	114	-0.601 (inactive)	5.7e-06 (inactive)	0.00702 (inactive)	-4.34% (inactive)	19.5% (inactive)
COc1cccc(C(=O)NCc2nnc(SCC(=O)Nc3nccs3)n2-c2ccccc2)c1	756	-9.1% (inactive)	-1.7% (inactive)	120	-20.4% (inactive)	107	-0.626 (inactive)	1.6e-05 (inactive)	0.0057 (inactive)	10.5% (inactive)	35.1% (inactive)
CCOC(=O)CC1=C(C(=O)OCC)C(c2ccc(C)o2)C(C#N)=C(N)O1 (stereo not drawn)	339	-16.4% (inactive)	15.3% (inactive)	91.9	-46.5% (inactive)	94.7	-0.625 (inactive)	3.1e-06 (inactive)	0.00603 (inactive)	3.2% (inactive)	8.99% (inactive)
C=CCOc1nc2c(c(=O)n(C)c(=O)n2C)n1C	339	1% (inactive)	-1.3% (inactive)	113	0.3% (inactive)	119	-0.444 (inactive)	-4.9e-05 (inactive)	0.00278 (inactive)	6.05% (inactive)	34.1% (inactive)
COc1cccc(CN2CCN(C(=O)c3ccco3)CC2)c1OC	513	13.6% (inactive)	-4.9% (inactive)	100	-347% (inactive)	128	-0.595 (inactive)	1.5e-05 (inactive)	0.00742 (inactive)	11.8% (inactive)	8.85% (inactive)
COC(=O)c1cn(NC(=O)c2cccnc2)c(=O)c2ccccc12	364	2.5% (inactive)	-32.8% (inactive)	112	29.8% (inactive)	115	-0.538 (inactive)	-6.1e-05 (inactive)	0.00509 (inactive)	10.1% (inactive)	18.9% (inactive)
Cc1ccc(S(=O)(=O)N2CCOCC2)cc1C(=O)Nc1nc(-c2cccnc2)cs1	294	10.3% (inactive)	-1.2% (inactive)	99.3	-22.3% (inactive)	100	-0.527 (inactive)	2.5e-05 (inactive)	0.00585 (inactive)	7.72% (inactive)	15.3% (inactive)
COCCNC(=O)c1snc2ccc(Cl)cc12	375	6.7% (inactive)	4.9% (inactive)	89.8	-175% (inactive)	97.3	-0.563 (inactive)	3.8e-05 (inactive)	0.00546 (inactive)	-23.6% (inactive)	-62.4% (inactive)
Cc1nc(N)c(C#N)c(-c2cccnc2)c1C	494	-14.5% (inactive)	30.9% (inactive)	85	-16.2% (inactive)	88.9	-0.411 (inactive)	1.8e-05 (inactive)	0.00561 (inactive)	4.72% (inactive)	-5.6% (inactive)
COc1ccc(-c2nnc(SCC(=O)NC(C)c3ccccc3)o2)cc1 (stereo not drawn)	617	4.4% (inactive)	-59% (inactive)	104	-7.4% (inactive)	111	-0.593 (inactive)	-2.5e-05 (inactive)	0.00661 (inactive)	5.82% (inactive)	18.9% (inactive)
Cc1ccc(-c2oc3ccccc3c(=O)c2O)cc1	559	-12% (inactive)	-15.8% (inactive)	15.8	2.6% (inactive)	105	-0.0172 (active)	-2.7e-06 (inactive)	0.00718 (inactive)	-10.6% (inactive)	-26.8% (inactive)
N#CC(C(=O)NCCc1ccccc1)c1nc2ccccc2nc1N1CCOCC1 (stereo not drawn)	389	5.7% (inactive)	-43.6% (inactive)	103	-176% (inactive)	118	-0.401 (inactive)	-2e-05 (inactive)	0.00348 (inactive)	-27.6% (inactive)	-40.4% (inactive)
CC(C)CC(OC(=O)c1cccs1)C(=O)NCc1ccco1 (stereo not drawn)	364	19.1% (inactive)	-9% (inactive)	91.6	2.7% (inactive)	106	-0.425 (inactive)	-2.5e-05 (inactive)	0.00495 (inactive)	6.99% (inactive)	11.5% (inactive)
